“And” between values parts separate entries of the source, which are not always exact repeats. Equal values may be shown once. This is part of a sample that, as a whole, favours compounds with a hit. Of some 83,000 tested, about 20% had one in any assay.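 Results are percent growth after 48 hours of single-concentration exposure. 100 means growth as in untreated cells, lower positive values show inhibition; negative values down to -100 show cell death.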 Unmarked numbers belong to inactive results. The source made the active and inactive calls. Rule for the calls: active = growth percent below 10; inactive = the rest.

Among the test systems are HCT-15 colon; HT29 colon; SNB-75 CNS; U251 CNS; PC-3 prostate; SK-MEL-5 melanoma; UACC-62 melanoma; LOX IMVI melanoma; SK-MEL-28 melanoma; SK-MEL-2 melanoma; EKVX NSCLC; SN12C renal; TK-10 renal; ACHN renal; A498 renal; CCRF-CEM leukemia.
What all share (assay): NCI-60 one-dose screen, 48 h (100 = growth as untreated, 0 = no growth, -100 = all killed)
In another assay the test system is SNB-19 CNS. The settings on record: 10 µM unless noted.
Another assay deals with UO-31 renal. The note with it: 10 µM unless noted.
A further assay deals with CAKI-1 renal. The note with it: 10 µM unless noted.
The subject of another assay is HL-60(TB) leukemia. The settings on record: 10 µM unless noted.

As to `N#CC(NC(=O)CCl)=C(Cl)Cl`, the growth in the assay on HCT-15 colon (10 µM unless noted) was -21.1% (active); in the assay with HT29 colon (10 µM unless noted), -49.2% (active); in the assay on SNB-75 CNS (10 µM unless noted), 66.6%; with SNB-19 CNS it was 60.3%; in the assay on U251 CNS (10 µM unless noted), 9.19% (active); with PC-3 prostate (10 µM unless noted) it was 37.7%. Besides, the growth in the assay with SK-MEL-5 melanoma (10 µM unless noted) is 25.4%; with UACC-62 melanoma (10 µM unless noted), -5.68% (active); in the assay on LOX IMVI melanoma (10 µM unless noted), -56.4% (active); with SK-MEL-28 melanoma (10 µM unless noted), -39.9% (active); in the assay on SK-MEL-2 melanoma (10 µM unless noted) it was 51.5%; in the assay on EKVX NSCLC (10 µM unless noted), -45.3% (active). Besides, the growth in the assay with SN12C renal (10 µM unless noted) was 29%; in the assay with UO-31 renal, -40% (active); with TK-10 renal (10 µM unless noted), -13.1% (active); in the assay with ACHN renal (10 µM unless noted) it was -88.7% (active); with CAKI-1 renal it was -99.4% (active); with A498 renal (10 µM unless noted), 63.4%. In addition, the results for the growth in the assay with HL-60(TB) leukemia and in the assay with CCRF-CEM leukemia (10 µM unless noted) were -58.3% (active) and -21.9% (active), respectively.

For `CN(C)C(=S)SSC(=S)N(C)C`, the growth with HCT-15 colon (10 µM unless noted) was 93.9% and 113%; with HT29 colon (10 µM unless noted), 61.1% and 92.2%; in the assay with SNB-75 CNS (10 µM unless noted), 109% and 104%; in the assay on SNB-19 CNS it was 98.7% and 98.8%; in the assay on U251 CNS (10 µM unless noted) it was 81.2% and 75.7%; in the assay with PC-3 prostate (10 µM unless noted) it was 75.5% and 91.1%. The growth is 82% with SK-MEL-5 melanoma (10 µM unless noted); 97.4% and 96.2% in the assay with UACC-62 melanoma (10 µM unless noted); 104% and 108% with LOX IMVI melanoma (10 µM unless noted); 116% and 114% in the assay on SK-MEL-28 melanoma (10 µM unless noted); 109% and 108% in the assay on SK-MEL-2 melanoma (10 µM unless noted); 69.4% and 92.7% with EKVX NSCLC (10 µM unless noted). In addition, the growth in the assay on SN12C renal (10 µM unless noted) was 106% and 94.8%; with UO-31 renal, 79.1% and 80.5%; in the assay on TK-10 renal (10 µM unless noted), 106% and 101%; in the assay on ACHN renal (10 µM unless noted), 100%; in the assay on CAKI-1 renal it was 90.9%; with A498 renal (10 µM unless noted), 95.1%. Moreover, the growth in the assay on HL-60(TB) leukemia was 113%; in the assay on CCRF-CEM leukemia (10 µM unless noted) it was 68% and 91.5%.

Take `Cc1cc(Br)c([N+](=O)[O-])cc1[N+](=O)[O-]`: the growth was 76.1% with HCT-15 colon (10 µM unless noted); 103% in the assay on HT29 colon (10 µM unless noted); 108% with SNB-75 CNS (10 µM unless noted); 103% in the assay with SNB-19 CNS; 103% in the assay on U251 CNS (10 µM unless noted); 91.4% in the assay on PC-3 prostate (10 µM unless noted). Besides, the growth in the assay with SK-MEL-5 melanoma (10 µM unless noted) was 100%; with UACC-62 melanoma (10 µM unless noted) it was 102%; in the assay on LOX IMVI melanoma (10 µM unless noted), 19.7%; with SK-MEL-28 melanoma (10 µM unless noted), 116%; in the assay with SK-MEL-2 melanoma (10 µM unless noted), 111%; in the assay with EKVX NSCLC (10 µM unless noted), 103%. Moreover, the growth was 101% in the assay with SN12C renal (10 µM unless noted); 114% in the assay with UO-31 renal; 110% in the assay on TK-10 renal (10 µM unless noted); 106% in the assay with ACHN renal (10 µM unless noted); 88.5% in the assay with CAKI-1 renal; 97.9% in the assay on A498 renal (10 µM unless noted). Besides, the growth was 59.4% in the assay on HL-60(TB) leukemia and 60.5% in the assay on CCRF-CEM leukemia (10 µM unless noted).

Consider `C[C@]12C[C@H](c3ccoc3)OC(=O)[C@H]1CC[C@@]1(C)[C@@H]2[C@H]2C=C[C@]1(O)C(=O)O2`, for which the growth in the assay on HCT-15 colon (10 µM unless noted) is 101%; in the assay with HT29 colon (10 µM unless noted), 82.3%; with SNB-75 CNS (10 µM unless noted) it was 78.3%; in the assay with SNB-19 CNS, 102%; in the assay with U251 CNS (10 µM unless noted), 97.8%; in the assay on PC-3 prostate (10 µM unless noted), 74.8%. For the same molecule, the growth was 106% in the assay with SK-MEL-5 melanoma (10 µM unless noted); 92.5% in the assay with UACC-62 melanoma (10 µM unless noted); 106% in the assay with LOX IMVI melanoma (10 µM unless noted); 109% in the assay on SK-MEL-28 melanoma (10 µM unless noted); 94.9% in the assay on SK-MEL-2 melanoma (10 µM unless noted); 95.4% in the assay on EKVX NSCLC (10 µM unless noted). Also, the growth is 97.6% in the assay with SN12C renal (10 µM unless noted); 88% in the assay on UO-31 renal; 88.6% with TK-10 renal (10 µM unless noted); 108% with ACHN renal (10 µM unless noted); 81.9% in the assay with CAKI-1 renal; 105% in the assay with A498 renal (10 µM unless noted). The growth is 73.5% in the assay on HL-60(TB) leukemia and 96% with CCRF-CEM leukemia (10 µM unless noted).

In the case of `CC(=O)OCC1OC([S-])C(OC(C)=O)C(OC(C)=O)C1OC(C)=O.[Au+].c1ccc(CN2[CH-]N(Cc3ccccc3)C(c3ccccc3)=C2c2ccccc2)cc1`, the growth was -57.5% (active) with HCT-15 colon (4.75 µM); -79.8% (active) in the assay with HCT-15 colon (10 µM); 0.406% (active) in the assay on HT29 colon (4.75 µM); 16.4% in the assay with HT29 colon (10 µM); 26.1% in the assay with SNB-75 CNS (4.75 µM); 3.87% (active) in the assay with SNB-75 CNS (10 µM). Moreover, the growth in the assay on U251 CNS (4.75 µM) is -72.4% (active); in the assay with U251 CNS (10 µM), -84% (active); in the assay on PC-3 prostate (4.75 µM), 4.86% (active); with PC-3 prostate (10 µM), 9.73% (active); in the assay on SK-MEL-5 melanoma (4.75 µM), -50.5% (active); in the assay with SK-MEL-5 melanoma (10 µM) it was 16.8%. The growth with UACC-62 melanoma (4.75 µM) is -18.6% (active); in the assay with UACC-62 melanoma (10 µM), 3.54% (active); with LOX IMVI melanoma (4.75 µM), -82.1% (active); in the assay on LOX IMVI melanoma (10 µM), -86.2% (active); in the assay with SK-MEL-28 melanoma (4.75 µM), 10%; in the assay on SK-MEL-28 melanoma (10 µM), 20.2%. In addition, the growth in the assay on SK-MEL-2 melanoma (4.75 µM) was -22.7% (active); in the assay with SK-MEL-2 melanoma (10 µM), -30.8% (active); in the assay with EKVX NSCLC (4.75 µM) it was 8.29% (active); in the assay on EKVX NSCLC (10 µM) it was -13.6% (active); in the assay on SN12C renal (4.75 µM), -15.1% (active); in the assay on SN12C renal (10 µM), -49% (active). The growth with TK-10 renal (4.75 µM) is 5.22% (active); with TK-10 renal (10 µM), -41.6% (active); with ACHN renal (4.75 µM), -18.5% (active); in the assay with ACHN renal (10 µM) it was -39.3% (active); in the assay on A498 renal (4.75 µM) it was -14.7% (active); in the assay with A498 renal (10 µM) it was 50.4%. The growth in the assay with HL-60(TB) leukemia is -43.5% [4.75 µM] (active); with CCRF-CEM leukemia (4.75 µM) it was -21% (active); in the assay with CCRF-CEM leukemia (10 µM) it was 17.4%.

In the case of `ClC1OC(Cl)(Cl)C(Cl)(Cl)OC1(Cl)Cl` (stereo unspecified), the growth in the assay on HCT-15 colon (10 µM unless noted) was 106%; in the assay with HT29 colon (10 µM unless noted), 103%; in the assay with SNB-75 CNS (10 µM unless noted), 88.3%; with SNB-19 CNS, 112%; with U251 CNS (10 µM unless noted), 103%; with PC-3 prostate (10 µM unless noted) it was 104%. In addition, the growth with SK-MEL-5 melanoma (10 µM unless noted) is 100%; in the assay on UACC-62 melanoma (10 µM unless noted) it was 104%; in the assay on LOX IMVI melanoma (10 µM unless noted), 108%; in the assay with SK-MEL-28 melanoma (10 µM unless noted), 106%; in the assay on SK-MEL-2 melanoma (10 µM unless noted), 113%; with EKVX NSCLC (10 µM unless noted), 100%. The growth with SN12C renal (10 µM unless noted) was 95.1%; with UO-31 renal, 81.4%; in the assay with TK-10 renal (10 µM unless noted) it was 107%; in the assay on ACHN renal (10 µM unless noted) it was 99.7%; in the assay on CAKI-1 renal, 99%; in the assay with A498 renal (10 µM unless noted), 131%. Moreover, the growth in the assay with HL-60(TB) leukemia is 125%.

As for `C[C@]12CC[C@H]3[C@@H](CC=C4c5nc(N)sc5CC[C@@]43C)[C@@H]1CC[C@@H]2O`, the growth with HCT-15 colon (10 µM unless noted) is 98.4%; in the assay on HT29 colon (10 µM unless noted), 95.5%; in the assay with SNB-75 CNS (10 µM unless noted), 89.9%; with SNB-19 CNS, 99.2%; with U251 CNS (10 µM unless noted), 97.4%; with PC-3 prostate (10 µM unless noted), 98.5%. Besides, the growth is 98.5% in the assay on SK-MEL-5 melanoma (10 µM unless noted); 87.8% with UACC-62 melanoma (10 µM unless noted); 104% in the assay with LOX IMVI melanoma (10 µM unless noted); 113% with SK-MEL-28 melanoma (10 µM unless noted); 98% with SK-MEL-2 melanoma (10 µM unless noted); 101% with EKVX NSCLC (10 µM unless noted). Besides, the growth in the assay on SN12C renal (10 µM unless noted) was 93.8%; with UO-31 renal, 96.3%; in the assay on TK-10 renal (10 µM unless noted), 102%; with CAKI-1 renal it was 91.7%; with A498 renal (10 µM unless noted) it was 86%; with HL-60(TB) leukemia it was 87.8%. For the same molecule, the growth with CCRF-CEM leukemia (10 µM unless noted) was 91.2%.

Source of the values: PubChem BioAssay (NCI).
